Results: PubChem BioAssay (Tox21)
Results filed as inconclusive are left out. Calls of active or inactive are those of the source. Unless noted, calls follow the shape of the dose curve; as a rule, active = well fitted curve in the direction sought with a large enough effect in the repeat runs; inconclusive = weak or mixed curves; inactive = no such curve, though single readings can be large; an effect the other way counts as inactive or inconclusive.

What was measured:
[1] = qHTS assay to identify small molecule agonists of the peroxisome proliferator-activated receptor delta (PPARd) signaling pathway - cell viability counter screen (AID 743211); also: nearly all actives have a fitted effect of over 55% in size
Procedure, shortened: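 Following 5 h plating at 37 C and 5% CO2, PPARd UAS-bla HEK293H cells took up test compounds for 17 h. Viability was quantified by luminescence 30 min after CellTiter-Glo addition at room temperature.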

[2] = molecular target: Peroxisome proliferator-activated receptor delta (Homo sapiens) (UniProt Q03181); experiment: qHTS assay to identify small molecule agonists of the peroxisome proliferator-activated receptor delta (PPARd) signaling pathway (AID 743212; calls by dose curve)
Peroxisome proliferator-activated receptor delta (Homo sapiens), sequence (Q03181 whole entry, looked up): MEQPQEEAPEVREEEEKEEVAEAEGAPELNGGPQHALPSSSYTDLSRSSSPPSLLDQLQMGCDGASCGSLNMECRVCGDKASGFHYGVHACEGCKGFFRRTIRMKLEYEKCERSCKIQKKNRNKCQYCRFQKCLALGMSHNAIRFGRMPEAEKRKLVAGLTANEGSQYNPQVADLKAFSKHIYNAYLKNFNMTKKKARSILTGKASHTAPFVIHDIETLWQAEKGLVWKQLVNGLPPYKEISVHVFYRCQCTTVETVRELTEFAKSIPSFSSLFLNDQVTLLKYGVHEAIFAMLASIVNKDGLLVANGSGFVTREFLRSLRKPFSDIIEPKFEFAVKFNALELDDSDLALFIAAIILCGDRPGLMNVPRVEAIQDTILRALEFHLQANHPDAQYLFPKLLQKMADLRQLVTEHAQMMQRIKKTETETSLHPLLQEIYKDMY
Procedure, shortened: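 A PPARd-bla HEK293H line with beta-lactamase under an Upstream Activator Sequence is treated with compounds at 37 C. Substrate loading for 2 h at room temperature precedes the fluorescence measurement.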

[3] = qHTS assay to identify small molecule antagonists of the peroxisome proliferator-activated receptor delta (PPARd) signaling pathway - cell viability counter screen (AID 743213); also: nearly all actives have a fitted effect of over 50% in size
Procedure, shortened: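 In this counter screen, HEK293H cells carrying a UAS-beta-lactamase reporter are co-treated with test compounds and 300 nM L165041 (final) for 17 h at 37 C; cell viability is quantified by CellTiter-Glo luminescence.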

[4] = molecular target: Peroxisome proliferator-activated receptor delta (Homo sapiens) (UniProt Q03181); experiment: qHTS assay to identify small molecule antagonists of the peroxisome proliferator-activated receptor delta (PPARd) signaling pathway (AID 743215; active = well fitted inhibition curve with a large enough effect in the signal ratio in the repeat runs, not every such curve was filed as active; the % refers to the signal ratio;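 also: cells stimulated with agonist L165041 at 300 nM final during compound exposure; series mostly up to about 62 µM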)
Procedure, shortened: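 HEK293H UAS-bla, PPARd; agonist L165041 300 nM final with cpd in DMSO; 37 C 17 h; FRET substrate, RT 2 h; fluorescence intensity.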

[5] = qHTS assay to identify small molecule agonists of the farnesoid-X-receptor (FXR) signaling pathway - cell viability counter screen (AID 743218); also: nearly all actives have a fitted effect of over 45% in size
Procedure, shortened: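 Parallel cytotoxicity test: compound-treated (16 h, 37 C) HEK 293T FXR-bla reporter cells were lysed with CellTiter-Glo and luminescence recorded.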

[6] = qHTS assay to identify small molecule antagonists of the farnesoid-X-receptor (FXR) signaling pathway - cell viability counter screen (AID 743221; active = well fitted cell-killing curve with a large enough effect in the repeat runs, not every such curve was filed as active; also: nearly all actives have a fitted effect of over 50% in size)
Procedure, shortened: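 Compound effects on cell number were measured as CellTiter-Glo luminescence in HEK 293T cells expressing FXR-UAS-bla, after 16 h at 37 C with 50 uM CDCA (final).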

[7] = molecular target: Vitamin D3 receptor (Homo sapiens) (UniProt P11473); experiment: qHTS assay to identify small molecule agonists of the vitamin D receptor (VDR) signaling pathway (AID 743222; calls by dose curve)
Vitamin D3 receptor (Homo sapiens), sequence (P11473 whole entry, looked up): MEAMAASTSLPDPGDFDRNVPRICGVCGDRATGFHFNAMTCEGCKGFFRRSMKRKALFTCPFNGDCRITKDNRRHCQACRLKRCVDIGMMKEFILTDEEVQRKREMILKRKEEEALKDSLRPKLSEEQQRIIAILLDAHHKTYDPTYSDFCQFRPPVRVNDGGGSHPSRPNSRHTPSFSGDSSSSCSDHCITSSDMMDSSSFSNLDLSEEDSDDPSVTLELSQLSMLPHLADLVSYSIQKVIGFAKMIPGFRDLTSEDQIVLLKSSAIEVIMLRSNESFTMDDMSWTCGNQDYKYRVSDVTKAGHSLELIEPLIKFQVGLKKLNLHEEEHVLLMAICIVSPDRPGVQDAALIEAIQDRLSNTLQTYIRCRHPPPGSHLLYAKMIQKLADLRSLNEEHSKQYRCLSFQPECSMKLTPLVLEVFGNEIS
Procedure, shortened: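 In VDR-bla cells, compound-induced beta-lactamase expression is quantified by FRET substrate fluorescence. Treatment lasts 16 h at 37C; substrate develops 2 h at room temperature.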

[8] = qHTS assay to identify small molecule agonists of the vitamin D receptor (VDR) signaling pathway - cell viability counter screen (AID 743224); also: series mostly up to about 63 µM; nearly all actives have a fitted effect of over 50% in size
Procedure, shortened: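 Plated VDR-bla cells (4 h, 37C) received compound, incubated 16 h, then LiveBLAzer substrate 2 h RT; CellTiter-Glo added afterwards, luminescence read at 30 min.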

[9] = qHTS assay to identify small molecule antagonists of the vitamin D receptor (VDR) signaling pathway - cell viability counter screen (AID 743225); also: nearly all actives have a fitted effect of over 50% in size
Procedure, shortened: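 In this counter screen, VDR-bla HEK 293T cells receive test compound plus 3 nM final calcitriol for 16 h at 37C. Room-temperature steps of 2 h with the beta-lactamase substrate, then 30 min with CellTiter-Glo, precede the luminescence read.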

[10] = qHTS assay to identify small molecule agonists of the NFkB signaling pathway (AID 1159509; active = well fitted curve in the direction sought with a large enough effect in the signal ratio in the repeat runs, not every such curve was filed as active; the % refers to the signal ratio; also: series mostly up to about 61 µM)
Procedure, shortened: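 ME-180 NFkB-bla, 2,000 cells/well, overnight plating; cpd pinned in DMSO, 5 h 37 C; B/G FRET substrate 1.5 h RT; ex 405, em 460/530 nm.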

[11] = qHTS assay to identify small molecule agonists of the NFkB signaling pathway - cell viability counter screen (AID 1159515; calls by dose curve; also: series mostly up to about 61 µM; nearly all actives have a fitted effect of over 55% in size)
Procedure, shortened: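 Using the same wells as the NFkB reporter read, ME-180 NFkB-bla cells given compounds for 5 hr were assessed for viability via CellTiter-Glo, with luminescence taken after a 30 min room-temperature incubation.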

[12] = qHTS assay to identify small molecule agonists of the endoplasmic reticulum stress response signaling pathway (AID 1159516; active = well fitted activation curve with a large enough effect in the signal ratio in the repeat runs, not every such curve was filed as active; the % refers to the signal ratio)
Procedure, shortened: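 An ESRE-bla HeLa cell assay: compounds were pin-transferred from DMSO onto overnight-plated cells and left 5 hr at 37 C. Substrate was then loaded for 2 hr at room temperature before reading fluorescence at 460 nm and 530 nm.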

[13] = qHTS assay to identify small molecule agonists of the endoplasmic reticulum stress response signaling pathway - cell viability counter screen (AID 1159517; calls by dose curve)
Procedure, shortened: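 CellTiter-Glo was added to wells already read for beta-lactamase FRET, and luminescence was recorded 30 min later. Cells: ESRE-bla HeLa, 1,500 per well, compound exposure 5 hr at 37 C.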

[14] = qHTS assay to identify small molecule antagonists of the retinoid-related orphan receptor gamma (ROR-gamma) signaling pathway - cell viability counter screen (AID 1159520); also: nearly all actives have a fitted effect of over 50% in size
Procedure, shortened: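 Tet-on ROR gamma CHO cells (1,000/well) were plated 4 hr, given compounds in DMSO for 2 hr at 37 C, then induced with 1 uM final doxycycline for 16 hr. Viability was read as ATP by CellTiter-Glo luminescence after 30 min.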

[15] = molecular target: Nuclear receptor ROR-gamma (Homo sapiens) (UniProt P51449); experiment: qHTS assay to identify small molecule antagonists of the retinoid-related orphan receptor gamma (ROR-gamma) signaling pathway (AID 1159521)
Procedure, shortened: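 Screening format: cell-based luciferase reporter in CHO cells with doxycycline-inducible RORγ. Compound pre-exposure lasts 2 h, doxycycline is 1 uM final, induction runs 16 h at 37 C, and ONE-Glo luminescence is read.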

[16] = qHTS assay to identify small molecule agonists of the AP-1 signaling pathway - cell viability counter screen (AID 1159525; calls by dose curve; also: nearly all actives have a fitted effect of over 55% in size)
Procedure, shortened: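 ME-180 AP-1-bla, 2500 cells/well, Opti-MEM + 0.5% dialyzed FBS; overnight 37 °C; cpd 15-pt titration, 5 h 37 °C; CellTiter-Glo 30 min RT; luminescence read; normalised to TOAB and DMSO controls.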

[17] = qHTS assay to identify small molecule agonists of the AP-1 signaling pathway (AID 1159526; calls by dose curve)
[18] = molecular target: Vitamin D3 receptor (Homo sapiens) (UniProt P11473); experiment: qHTS assay to identify small molecule antagonists of the vitamin D receptor (VDR) signaling pathway (AID 743223; active = well fitted inhibition curve with a large enough effect in the signal ratio in the repeat runs, not every such curve was filed as active; the % refers to the signal ratio)
Procedure, shortened: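 Beta-lactamase activity in VDR-bla cells is measured by FRET substrate fluorescence (2 h, room temperature) after cells spend 16 h at 37C with test compound and 3 nM final 1alpha,25-dihydroxyvitamin D3.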

[19] = molecular target: Bile acid receptor (Homo sapiens) (UniProt Q96RI1); experiment: qHTS assay to identify small molecule antagonists of the farnesoid-X-receptor (FXR) signaling pathway (AID 743217; active = well fitted inhibition curve with a large enough effect in the signal ratio in the repeat runs, not every such curve was filed as active; the % refers to the signal ratio)
Bile acid receptor (Homo sapiens), sequence (Q96RI1 whole entry, looked up): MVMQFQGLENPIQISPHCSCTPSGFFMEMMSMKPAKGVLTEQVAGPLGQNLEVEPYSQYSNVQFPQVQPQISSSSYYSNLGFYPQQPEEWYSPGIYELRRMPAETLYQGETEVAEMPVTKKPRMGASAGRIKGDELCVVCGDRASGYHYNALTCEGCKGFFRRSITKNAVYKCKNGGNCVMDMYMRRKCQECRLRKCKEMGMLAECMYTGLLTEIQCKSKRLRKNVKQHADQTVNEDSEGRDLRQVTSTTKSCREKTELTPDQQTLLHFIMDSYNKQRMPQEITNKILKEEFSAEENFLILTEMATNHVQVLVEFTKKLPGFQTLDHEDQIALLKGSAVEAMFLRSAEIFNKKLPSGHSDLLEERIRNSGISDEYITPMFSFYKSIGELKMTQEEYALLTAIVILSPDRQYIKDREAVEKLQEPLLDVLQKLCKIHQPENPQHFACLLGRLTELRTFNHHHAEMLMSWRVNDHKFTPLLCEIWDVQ
Procedure, shortened: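 GeneBLAzer FXR-UAS-bla HEK 293T, CDCA-stimulated (50 uM final). Compound treatment 16 h, 37 °C. Detection: beta-lactamase cleavage of B/G FRET substrate, fluorescence.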

[20] = molecular target: Bile acid receptor (Homo sapiens) (UniProt Q96RI1); experiment: qHTS assay to identify small molecule agonists of the farnesoid-X-receptor (FXR) signaling pathway (AID 743220; active = well fitted activation curve with a large enough effect in the signal ratio in the repeat runs, not every such curve was filed as active; the % refers to the signal ratio)
Procedure, shortened: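 Beta-lactamase reporter under UAS control in GeneBLAzer FXR HEK 293T cells (5000/well) measured with LiveBLAzer FRET substrate after 2 h at room temperature. Compound exposure lasted 16 h at 37C.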

Measured: Potency

CCCCOC(=O)c1ccccc1
not listed: [18] | [19] | [20]
inactive: all other assays above

Nc1ccc([N+](=O)[O-])c(N)c1
not listed: [5] | [19] | [20]
inactive: all other assays above

COCCOCCOCCOCCOCCO
not listed: [18] | [19] | [20]
inactive: all other assays above

Cc1ccccc1OCC(O)CO (configuration not stated)
not listed: [7] | [18] | [19] | [20]
inactive: all other assays above

CC(=O)Nc1ccc(S(=O)(=O)Cl)cc1
not listed: [19] | [20]
inactive: all other assays above

O=C(Nc1ccc(Cl)c(Cl)c1)C1CC1
not listed: [7] | [18] | [19] | [20]
inactive: all other assays above

CCCCCCCCSCC
not listed: [9] | [18] | [19] | [20]
inactive: all other assays above

CC(C)NCC(O)COc1cccc2[nH]ccc12 (configuration not stated)
not listed: [7] | [18] | [19] | [20]
inactive: all other assays above

CNS(=O)(=O)CCc1ccc2[nH]cc(C3CCN(C)CC3)c2c1
not listed: [19] | [20]
inactive: all other assays above

O=C(OCC(COC(=O)c1cccnc1)(COC(=O)c1cccnc1)COC(=O)c1cccnc1)c1cccnc1
not listed: [7] | [18] | [19] | [20]
inactive: all other assays above

COc1ccc(C2CNC(=O)C2)cc1OC1CCCC1 (configuration not stated)
not listed: [19] | [20]
inactive: all other assays above

O=C(OCC1(COC(=O)c2cccnc2)CCCC(COC(=O)c2cccnc2)(COC(=O)c2cccnc2)C1O)c1cccnc1
not listed: [18] | [19] | [20]
inactive: all other assays above

C=C(C)C(=O)OCCNC(C)(C)C
not listed: [2] | [4] | [19] | [20]
inactive: all other assays above

Nc1ccc(S(=O)(=O)Nc2ccc(Cl)nn2)cc1
not listed: [1]
inactive: all other assays above

Cc1ccc(C=O)cc1C
not listed: [2] | [4] | [18]
inactive: all other assays above

NCCN1CCOCC1
not listed: [2] | [4] | [18] | [19] | [20]
inactive: all other assays above

CC(=O)N[C@@H](CCC(=O)O)C(=O)O
not listed: [2] | [4] | [7] | [18] | [19] | [20]
inactive: all other assays above

CC(=O)OC(C)OC(=O)C(C)c1ccc(-c2ccccc2)c(F)c1 (configuration not stated)
not listed: [2] | [5] | [18]
inactive: all other assays above

CCOCCOC(=O)/C=C/c1ccc(OC)cc1
not listed: [2] | [4]
inactive: all other assays above

CCCCCCCCCCl
not listed: [2] | [4]
inactive: all other assays above

CN(C)c1ccc(C=O)cc1
not listed: [1] | [18]
inactive: all other assays above

NS(=O)(=O)c1cc2c(cc1Cl)CN(C1CCCCC1)C2=O
not listed: [2] | [4] | [7]
inactive: all other assays above

O=S(=O)(O)c1cc(O)c2ccc(Nc3ccccc3)cc2c1
not listed: [2] | [4] | [19] | [20]
inactive: all other assays above

CC(=O)NCc1c(I)c(NC(C)=O)c(I)c(C(=O)O)c1I
not listed: [2] | [3] | [4] | [18] | [19] | [20]
inactive: all other assays above

N#Cc1ccc(C(=O)O)cc1
not listed: [2] | [4] | [18] | [19]
inactive: all other assays above

CCOC(=O)c1ncn2c1CN(C)C(=O)c1cc(F)ccc1-2
not listed: [2] | [4] | [7] | [18] | [19] | [20]
inactive: all other assays above

CC(C)CC(C)CC(C)CC(C)COC(=O)c1ccccc1C(=O)OCC(C)CC(C)CC(C)CC(C)C (configuration not stated)
not listed: [2] | [18]
inactive: all other assays above

CCCC(=O)C(C)=O
not listed: [1] | [18]
inactive: all other assays above
